Measured values as given in the supplement of paper PMC10681739.

Experiments:
ETS1 [1] = molecular target: T1, ETS1 (UniProt P14921); test: ETS1 binding intensity (PBM fluorescence), ETS1 alone (arbitrary fluorescence units); higher = stronger binding; conditions: ETS1 concentration 1 nM; RUNX1 concentration 0 nM
T1 sequence: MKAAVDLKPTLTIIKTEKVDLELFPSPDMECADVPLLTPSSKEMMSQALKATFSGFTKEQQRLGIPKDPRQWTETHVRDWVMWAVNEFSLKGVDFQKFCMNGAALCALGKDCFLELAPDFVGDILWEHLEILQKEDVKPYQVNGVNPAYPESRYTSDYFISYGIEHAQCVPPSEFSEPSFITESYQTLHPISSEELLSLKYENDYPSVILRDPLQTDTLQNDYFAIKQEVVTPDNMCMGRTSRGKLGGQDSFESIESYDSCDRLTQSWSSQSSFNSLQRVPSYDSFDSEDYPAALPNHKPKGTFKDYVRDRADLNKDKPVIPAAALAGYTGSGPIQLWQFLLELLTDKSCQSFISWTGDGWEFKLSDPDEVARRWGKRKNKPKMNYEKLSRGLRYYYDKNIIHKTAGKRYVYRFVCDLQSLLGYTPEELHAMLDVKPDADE

RUNX1 [2] = molecular target: RUNX1 (UniProt Q01196); test: RUNX1 binding intensity (PBM fluorescence), RUNX1 alone (arbitrary fluorescence units); higher = stronger binding; conditions: RUNX1 concentration 2 nM; ETS1 concentration 0 nM
Sequence of RUNX1 (Q01196 whole entry): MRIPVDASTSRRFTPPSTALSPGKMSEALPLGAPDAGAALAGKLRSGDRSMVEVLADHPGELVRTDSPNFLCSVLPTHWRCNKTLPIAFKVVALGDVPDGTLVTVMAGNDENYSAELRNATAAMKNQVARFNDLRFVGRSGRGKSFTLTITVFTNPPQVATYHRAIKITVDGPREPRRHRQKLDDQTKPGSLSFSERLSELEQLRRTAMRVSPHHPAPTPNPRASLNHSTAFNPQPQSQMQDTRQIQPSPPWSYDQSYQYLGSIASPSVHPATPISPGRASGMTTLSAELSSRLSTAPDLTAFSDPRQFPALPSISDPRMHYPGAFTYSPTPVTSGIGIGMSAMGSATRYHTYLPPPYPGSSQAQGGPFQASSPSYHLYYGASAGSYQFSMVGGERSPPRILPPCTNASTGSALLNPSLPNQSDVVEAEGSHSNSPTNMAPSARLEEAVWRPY
Procedure: (§1)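 Cooperative gcPBM on 36-bp genomic probes with neighbouring ETS1 and RUNX1 sites. Recombinant human RUNX1 (2 nM) was incubated alone or with ETS1 (25 nM) and detected with anti-RUNX1 antibody plus Alexa488 secondary. Values are medians over 4 replicate spots; the RUNX1+ETS1 data were normalised to the RUNX1-only data. The probes sit in constant array flanks that are not printed.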

ETS1 [3] = molecular target: T1, ETS1; test: ETS1 binding intensity (PBM fluorescence) in presence of RUNX1, normalised to ETS1-only experiment (arbitrary fluorescence units); higher = stronger binding; conditions: ETS1 concentration 1 nM; RUNX1 concentration 25 nM
RUNX1 [4] = molecular target: RUNX1 (UniProt Q01196); test: RUNX1 binding intensity (PBM fluorescence) in presence of ETS1, normalised to RUNX1-only experiment (arbitrary fluorescence units); higher = stronger binding; conditions: RUNX1 concentration 2 nM; ETS1 concentration 25 nM
Procedure: as §1
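Throughout, for RUNX1 binding intensity (PBM fluorescence) in presence of ETS1, normalised to RUNX1-only experiment: Full-length recombinant human ETS1 or RUNX1 bound to double-stranded 36-bp genomic probes on microarrays, detected by protein-specific primary antibody and Alexa488 secondary, spot fluorescence as median of four replicate spots.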
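Throughout, for RUNX1 binding intensity (PBM fluorescence), RUNX1 alone: Full-length recombinant human RUNX1 bound to double-stranded 36-bp genomic probes on a high-density microarray, scored as Alexa488 fluorescence per spot via anti-RUNX1 antibody, median of four replicate spots.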

Row | Sequence | ETS1 binding intensity (ETS1 [1]) | RUNX1 binding intensity (RUNX1 [2]) | ETS1 binding intensity (ETS1 [3]) | RUNX1 binding intensity (RUNX1 [4])
1 | AGTGGCTACCACTTCCTTCTCTTACCACAGTTCCTT | 442 | 1550 | 607 | 4520
2 | AGCGCCCCATCCCGCGGATGTGGTAAAGCTTCGCGC | 658 | 788 | 4400 | 1570
3 | TGCGCCGCGGAACCCGGAAGTGGTCACGGAGCTCGG | 10600 | 766 | 23400 | 3970
4 | CATCCAGGACGGAAACAGCATCCCCACCGCGGGAGC | 775 | 855 | 852 | 1080
5 | AATCATCAGGGAAATGCAAATCAAAACCACAATCAG | 547 | 1480 | 1200 | 1300
6 | AAAGGCGGAAGGGGGGCAGGGAACCCACAAAACAGA | 457 | 959 | 610 | 857
7 | GCGAAAGGAACTTCCTTTGCATGCGGTCAGAGTGCT | 477 | 892 | 2280 | 2490
8 | GAGAGAGGCAGGAAGTGTTGTGGTTATTGTTTGAGC | 4710 | 1240 | 24200 | 2210
9 | CAGTGGCAGGAAGAGGTCAGAAACCACTCGTGGTGG | 718 | 816 | 870 | 1100
10 | CTGCCGGAAGCTGCCCCTCCACCATTTTGTGGCCCG | 1770 | 818 | 1850 | 1280
11 | AACACCACTTCCTACTGTGAAACCACACTGTATTTG | 456 | 1200 | 588 | 2980
12 | GAATGACAGAAGCGGAAACCACATGAAAAAGGTGTT | 2010 | 913 | 4230 | 1360
13 | TGGACGTAACACTCAGGAAGTGGTCAACCTTGCTGC | 2630 | 820 | 5810 | 1340
14 | CGGCTGGCAGGAAGTGGCCACTTGAACCGCAGATGC | 4480 | 1190 | 23300 | 3880
15 | GCCCAGGCAGGAAGCCAGGCGCCCACAGGTTGGCAG | 990 | 643 | 1090 | 923
16 | CACTTCCGGGTCGTCAGCTCAGTTCTGCGGTTTCTG | 1030 | 4240 | 5740 | 12800
17 | GCAGAGAGGAGGGGATGTGGTTTCACAGCTTGCTCC | 422 | 835 | 1720 | 937
18 | TCCAGCCCCACCGGAAGTGGATGTGGTTAATCTAGT | 28800 | 955 | 56400 | 6380
19 | GGGAACTCACACCGGAAACCACAGAACCAAGAGTGG | 7140 | 3800 | 16300 | 6540
20 | TTAACCAGACATTTCCTGTGGTCTAAGGTGACCCCA | 859 | 1020 | 1090 | 2710
21 | CCCACCCAGGAAGCCGTCCTAACCACAACAGCCCTC | 514 | 4100 | 2580 | 6790

Row | Sequence | ETS1 binding intensity (ETS1 [1]) | RUNX1 binding intensity (RUNX1 [2]) | ETS1 binding intensity (ETS1 [3]) | RUNX1 binding intensity (RUNX1 [4])
22 | GAGAGGAGGATGTTGTCAGATACCCACAAATGAGAA | 566 | 812 | 621 | 889
23 | TGTGTAACTTCCTGGCTTTGGTGGTTTCCCCCTCCT | 1150 | 757 | 1390 | 2180
24 | GGCACTTCCGGTCCTGACCTGAAGCGGTAACCGTCA | 8390 | 719 | 8600 | 1820
25 | CAGCTTTCCGGCCTGCAGCACAGGCAATGTGGTTTT | 341 | 1020 | 554 | 2150
26 | GACCCGGCCCGCCCCTTCCGGCCGCAGCGCGGGGCA | 704 | 952 | 817 | 1490
27 | CGAGCAGGAAGTGGCAAGATTTGATAGGCGGTCAGG | 1970 | 739 | 2940 | 1450
28 | AGAAGCTTCTACAGGAAACCACTAATGGAGACAGAG | 1440 | 782 | 1970 | 958
29 | CGGCATCTGACAGGATGTGGGCAGGGAGAGAGAGAC | 3780 | 1270 | 9220 | 4210
30 | CATGGTGGTGACGCAGGATGTGGTGGTGGTGTAGAA | 2600 | 707 | 5340 | 937
31 | AGACCCGGAAATGGTGGGTGTTTCTTGCAACCACGG | 1810 | 668 | 2290 | 1240
32 | ATGGCGAAGCAGGATGCCCTCAACCCACATACGGCA | 638 | 1010 | 927 | 1000
33 | CGCCGGATGCATAAAAGACTGGCTGCGGTGGCTCAG | 604 | 724 | 1300 | 973
34 | TTTTGCCCAACAGGATGTGGTTTCTAAAGCAGACGG | 6620 | 1290 | 31600 | 18500
35 | GACCTGCCTTCCGGCCTCCGTCACATGACCGCACAG | 556 | 1110 | 1210 | 2000
36 | CTCACTCATCTGACTTCCTGCGGTTTACGACAACAG | 1200 | 11100 | 1970 | 17400
37 | CTCCCCCTTTTTTTCCTGTGGTTTCATTGCATGTTG | 454 | 6430 | 566 | 4190
38 | TCATAAGGAAGTGGAGTGTAGTAACCACAGGCCCCG | 417 | 829 | 1100 | 1340
39 | CCAGAGGGCGGAAGTGGGAGCTGCGACCGCGCTCCC | 3670 | 690 | 6280 | 1880
40 | ACGCGCTCCCTCACTTCCTGCGGCTTTTGGTCCCTC | 1310 | 1880 | 1500 | 2800
41 | TGTGATAAGGATGTTCGTGTGCCTTGTGGTCAGGTG | 623 | 889 | 1710 | 905
